# Experimental data taken from ChEMBL document CHEMBL4513152, “CO-ADD screening of Yantai University (China) compounds”.
# Measured potencies and affinities stand elsewhere.
# Tests used:
# Klebsiella pneumoniae = details: Concentration 32 ug.mL-1; ASSAY_TEST Inhibition of Bacterial Growth; detection method Absorption (OD600); MEDIA CAMHB; plate type 384well; NBS; CORNING #3640; time 18 hr
# Candida albicans = details: 32 ug/mL
# Cryptococcus neoformans = details: Concentration 32 ug.mL-1; ASSAY_TEST Inhibition of Fungal Growth; detection method Resazurin; Absorption (OD600-OD570); plate type 384well; NBS; CORNING #3640
structure (smiles),measurement,setting,value
CC(=O)O[C@H]1C[C@@]2(C)C(C[C@@H](O)C3[C@@]4(C)CC[C@@H](OC(=O)c5ccccc5C(=O)Nc5cccc(N)c5)[C@@H](C)C4CC[C@@]32C)/C1=C(\CCC=C(C)C)C(=O)OCc1ccccc1 (some centres not stated),Inhibition,Klebsiella pneumoniae,1.34%
same,Inhibition,Candida albicans,1.55%
same,Inhibition,Cryptococcus neoformans,-66.02%
CC(=O)O[C@H]1C[C@@]2(C)C(C[C@@H](O)C3[C@@]4(C)CC[C@@H](O)[C@@H](C)C4CC[C@@]32C)/C1=C(\CCC=C(C)C)C(=O)On1nnc2ccccc21 (some centres not stated),Inhibition,Klebsiella pneumoniae,-4.91%
same,Inhibition,Candida albicans,3.88%
same,Inhibition,Cryptococcus neoformans,-40.31%
CC(=O)O[C@H]1C[C@@]2(C)C(C[C@@H](O)C3[C@@]4(C)CC[C@@H](OC(=O)C(N)C(C)C)[C@@H](C)C4CC[C@@]32C)/C1=C(\CCC=C(C)C)C(=O)OCc1ccccc1 (some centres not stated),Inhibition,Klebsiella pneumoniae,18.28%
same,Inhibition,Candida albicans,14.4%
same,Inhibition,Cryptococcus neoformans,88.23%
CC(=O)O[C@H]1C[C@@]2(C)C(C[C@@H](O)C3[C@@]4(C)CC[C@@H](OC(=O)c5ccccc5C(=O)OCCc5ccc(OCCO[N+](=O)[O-])cc5)[C@@H](C)C4CC[C@@]32C)/C1=C(\CCC=C(C)C)C(=O)OCc1ccccc1 (some centres not stated),Inhibition,Klebsiella pneumoniae,4.99%
same,Inhibition,Candida albicans,-0.23%
same,Inhibition,Cryptococcus neoformans,-57.39%
CC(=O)O[C@H]1C[C@@]2(C)C(C[C@@H](O)C3[C@@]4(C)CC[C@@H](OC(=O)CCC(=O)Oc5ccc(CCO[N+](=O)[O-])cc5)[C@@H](C)C4CC[C@@]32C)/C1=C(\CCC=C(C)C)C(=O)OCc1ccccc1 (some centres not stated),Inhibition,Klebsiella pneumoniae,-3.54%
same,Inhibition,Candida albicans,-8.49%
same,Inhibition,Cryptococcus neoformans,-78.97%
CC(=O)O[C@H]1C[C@@]2(C)C(C[C@@H](O)C3[C@@]4(C)CC[C@@H](OC(=O)CO[N+](=O)[O-])[C@@H](C)C4CC[C@@]32C)/C1=C(\CCC=C(C)C)C(=O)OCc1ccccc1 (some centres not stated),Inhibition,Klebsiella pneumoniae,17.67%
same,Inhibition,Candida albicans,0.87%
same,Inhibition,Cryptococcus neoformans,-43.62%
CC(=O)O[C@H]1C[C@@]2(C)C(C[C@@H](O)C3[C@@]4(C)CC[C@@H](OC(=O)CCCCCO[N+](=O)[O-])[C@@H](C)C4CC[C@@]32C)/C1=C(\CCC=C(C)C)C(=O)OCc1ccccc1 (some centres not stated),Inhibition,Klebsiella pneumoniae,-0.98%
same,Inhibition,Candida albicans,-2.51%
same,Inhibition,Cryptococcus neoformans,-81.56%
CC(=O)O[C@H]1C[C@@]2(C)C(C[C@@H](O)C3[C@@]4(C)CC[C@@H](OC(=O)c5ccccc5C(=O)Oc5ccc(CCO[N+](=O)[O-])cc5)[C@@H](C)C4CC[C@@]32C)/C1=C(\CCC=C(C)C)C(=O)OCc1ccccc1 (some centres not stated),Inhibition,Klebsiella pneumoniae,0.97%
same,Inhibition,Candida albicans,-5.71%
same,Inhibition,Cryptococcus neoformans,-72.43%
CC(=O)O[C@H]1C[C@@]2(C)C(C[C@@H](O)C3[C@@]4(C)CC[C@@H](OC(=O)CCCCO[N+](=O)[O-])[C@@H](C)C4CC[C@@]32C)/C1=C(\CCC=C(C)C)C(=O)OCc1ccccc1 (some centres not stated),Inhibition,Klebsiella pneumoniae,6.42%
same,Inhibition,Candida albicans,-3.76%
same,Inhibition,Cryptococcus neoformans,-91.73%
CC(=O)O[C@H]1C[C@@]2(C)C(CC(=O)C3[C@@]4(C)CC[C@@H](OC(=O)CCCCCO[N+](=O)[O-])[C@@H](C)C4CC[C@@]32C)/C1=C(\CCC=C(C)C)C(=O)OCc1ccccc1 (some centres not stated),Inhibition,Klebsiella pneumoniae,8.79%
same,Inhibition,Candida albicans,-2.93%
same,Inhibition,Cryptococcus neoformans,-87.68%
CC(=O)O[C@H]1C[C@@]2(C)C(C[C@@H](O)C3[C@@]4(C)CC[C@@H](OC(=O)c5ccccc5C(=O)Nc5ccc(N)cc5)[C@@H](C)C4CC[C@@]32C)/C1=C(\CCC=C(C)C)C(=O)OCc1ccccc1 (some centres not stated),Inhibition,Klebsiella pneumoniae,5.38%
same,Inhibition,Candida albicans,25%
same,Inhibition,Cryptococcus neoformans,-105.92%
CC(=O)O[C@H]1C[C@@]2(C)C(C[C@@H](O)C3[C@@]4(C)CC[C@@H](O)[C@@H](C)C4CC[C@@]32C)/C1=C(\CCC=C(C)C)C(=O)Oc1ccc(CCO[N+](=O)[O-])cc1 (some centres not stated),Inhibition,Klebsiella pneumoniae,24.64%
same,Inhibition,Candida albicans,7.08%
same,Inhibition,Cryptococcus neoformans,-126.19%
CC(=O)O[C@H]1C[C@@]2(C)C(CC(=O)C3[C@@]4(C)CCC(=O)[C@@H](C)C4CC[C@@]32C)/C1=C(\CCC=C(C)C)C(=O)OCc1ccccc1 (some centres not stated),Inhibition,Klebsiella pneumoniae,19.97%
same,Inhibition,Candida albicans,6.47%
same,Inhibition,Cryptococcus neoformans,-73.01%
CC(=O)O[C@H]1C[C@@]2(C)C(C[C@@H](O)C3[C@@]4(C)CC[C@@H](OC(=O)CCC(=O)O)[C@@H](C)C4CC[C@@]32C)/C1=C(\CCC=C(C)C)C(=O)OCc1ccccc1 (some centres not stated),Inhibition,Klebsiella pneumoniae,31.46%
same,Inhibition,Candida albicans,-1.56%
same,Inhibition,Cryptococcus neoformans,-100.19%
CC(=O)O[C@H]1C[C@@]2(C)C(C[C@@H](O)C3[C@@]4(C)CC[C@@H](OC(=O)CCC(=O)OCCc5ccc(OCCO[N+](=O)[O-])cc5)[C@@H](C)C4CC[C@@]32C)/C1=C(\CCC=C(C)C)C(=O)OCc1ccccc1 (some centres not stated),Inhibition,Klebsiella pneumoniae,3.49%
same,Inhibition,Candida albicans,-4.49%
same,Inhibition,Cryptococcus neoformans,-89.71%
CC(=O)O[C@H]1C[C@@]2(C)C(C[C@@H](O)C3[C@@]4(C)CC[C@@H](OC(=O)C(N)CC(C)C)[C@@H](C)C4CC[C@@]32C)/C1=C(\CCC=C(C)C)C(=O)OCc1ccccc1 (some centres not stated),Inhibition,Klebsiella pneumoniae,5.15%
same,Inhibition,Candida albicans,2.67%
same,Inhibition,Cryptococcus neoformans,-45.25%
CC(=O)O[C@H]1C[C@@]2(C)C(CC(=O)C3[C@@]4(C)CC[C@@H](OC(=O)CCCCO[N+](=O)[O-])[C@@H](C)C4CC[C@@]32C)/C1=C(\CCC=C(C)C)C(=O)OCc1ccccc1 (some centres not stated),Inhibition,Klebsiella pneumoniae,10.79%
same,Inhibition,Candida albicans,-1.47%
same,Inhibition,Cryptococcus neoformans,-85.18%
CC(=O)O[C@H]1C[C@@]2(C)C(C[C@@H](O)C3[C@@]4(C)CC[C@@H](O)[C@@H](C)C4CC[C@@]32C)/C1=C(\CCC=C(C)C)C(=O)OCc1ccccc1 (some centres not stated),Inhibition,Klebsiella pneumoniae,15.54%
same,Inhibition,Candida albicans,-0.49%
same,Inhibition,Cryptococcus neoformans,-62.82%
CC(=O)O[C@H]1C[C@@]2(C)C(C[C@@H](O)C3[C@@]4(C)CC[C@@H](OC(=O)C(C)N)[C@@H](C)C4CC[C@@]32C)/C1=C(\CCC=C(C)C)C(=O)OCc1ccccc1 (some centres not stated),Inhibition,Klebsiella pneumoniae,8.77%
same,Inhibition,Candida albicans,16.1%
same,Inhibition,Cryptococcus neoformans,90.52%
